For assay [1], the target named is Cytochrome P450 3A4 (Homo sapiens) (UniProt P08684). Kind of assay: qHTS Assay for Activators of Cytochrome P450 3A4 (AID 885). Further: nearly all actives have a fitted effect of over 65% in size. In short, it runs like this:
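Quantitative HTS format: compounds preincubated with 20nM human CYP3A4 and Luciferin-PPXE substrate at KM, reaction started by NADPH regeneration, stopped after 60 min, luciferase luminescence read 20 min later.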

Assay [2] can be described thus: Confirmation and Secondary Assay for Modulators of Hemoglobin Beta Chain Splicing at IVS2 654 locus (AID 910).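 Further: HeLa cells stably carrying EGFP split by mutant beta-globin IVS2-654 intron; per-well total GFP intensity by laser scanning cytometry after 2-day treatment; % of control where 0% means no effect.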 The procedure, abridged: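 Readout: per-well total peak green fluorescence (488 nm ex, 500–520 nm em) from objects 5–250 µm, reflecting correct splicing of an EGFP-654 reporter. Compounds were applied for 2 days at 37 °C to overnight-plated HeLa EGFP-654 cells; controls were DMSO and 500 nM IVS2-654 PNA.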

Assay [3] in a line: Confirmation and Secondary Assay for Modulators of Hemoglobin Beta Chain Splicing at IVS2 705 locus (AID 930).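 Further: HeLa cells stably expressing the EGFP-705 splicing reporter; GFP fluorescence per well restored by corrected splicing of the IVS2-705 intron in EGFP; % of control where 0% means no effect.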 In short, it runs like this:
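HeLa EGFP-705 reporter; 500 cells/well, o/n 37C 5% CO2; cpd 2 d; 488 ex/500-520 em laser scan; total peak GFP intensity/well. Ref: 500 nM […] antisense PNA.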

The nature of assay [4]: qHTS Assay for Lipid Storage Modulators (AID 1519; calls by dose curve; on activity change, negative = inhibition: on the % scale 0 is the no-effect control and ±100 the full control effect). As to conditions: Drosophila S3 cells, BODIPY lipid droplet/cell ratio, laser cytometry, cells loaded with oleic acid; for activity change, negative = inhibition: at 57.5 µM (top of the series). In short, it runs like this: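 Cells seeded at 5,000 per well were treated with compounds over a concentration series and loaded with oleic acid (400 uM, as added). Lipid droplet fluorescence (488 nm excitation, 500-530 nm channel) was read by laser-scanning cytometry and normalized to 20 uM Triacsin C.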

Where [5] appears, read: measured here: cell count channel max response.
The mark [6] stands for this setting: measured here: lipid channel max response.

Structures are written as SMILES. Inconclusive results are not listed. Active and inactive are the calls of the source. Unless noted, the call rests on the fitted dose curve; in most records, active means well fitted curve in the direction sought with a large enough effect; inconclusive means small, poorly fitted or top-dose-only effect, or another doubt; inactive means no such curve, though single readings can be large; an effect the other way counts as inactive or inconclusive.

Chain of Cytochrome P450 3A4 (Homo sapiens) (P08684 whole entry, looked up): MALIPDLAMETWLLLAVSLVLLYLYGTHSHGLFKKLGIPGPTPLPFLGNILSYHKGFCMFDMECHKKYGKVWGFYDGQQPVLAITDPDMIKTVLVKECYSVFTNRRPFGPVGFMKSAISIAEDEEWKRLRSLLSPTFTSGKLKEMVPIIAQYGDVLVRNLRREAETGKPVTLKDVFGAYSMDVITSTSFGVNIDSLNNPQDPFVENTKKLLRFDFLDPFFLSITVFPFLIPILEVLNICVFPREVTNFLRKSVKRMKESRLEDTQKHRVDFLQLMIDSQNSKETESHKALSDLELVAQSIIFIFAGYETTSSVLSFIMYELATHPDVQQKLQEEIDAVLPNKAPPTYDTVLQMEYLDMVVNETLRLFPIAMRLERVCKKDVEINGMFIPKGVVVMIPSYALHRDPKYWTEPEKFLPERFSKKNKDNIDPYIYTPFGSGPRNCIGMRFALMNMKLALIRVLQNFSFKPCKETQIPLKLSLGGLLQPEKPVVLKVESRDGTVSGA

Turning to `CCCCCc1c2c(cc(O)c1C(=O)O)OC(=O)c1c(cc(OC)cc1C(=O)CCCC)O2`, the Potency entry in assay [1], in assay [2] and in assay [3] was “inactive” throughout. For the same compound, the activity change, negative = inhibition in assay [4] is 7.58% (inactive). Moreover, the figures for the max response in assay [4] (setting [5]) and in assay [4] (setting [6]) were 12.3% and 21.9%, respectively.

Turning to `CC(=O)OC1CC2C(C)(C)C(O)CC[C@@]2(C)C2CC[C@@]3(C)C(c4ccoc4)OC(=O)C4O[C@@]43[C@]12C` (stereo not given in full), the Potency result in assay [1], in assay [2] and in assay [3] was “inactive” throughout. In addition, in assay [4], the activity change, negative = inhibition is -1.7% (inactive). Besides, the max response in assay [4] (setting [5]) is -2.48%; in assay [4] (setting [6]), -4.24%.

Turning to `COc1cc(O)c(C(C)=O)c(OC)c1`, the Potency entry in assay [1] and in assay [3] was “inactive” throughout. Moreover, in assay [4], the activity change, negative = inhibition is 4.43% (inactive). The max response in assay [4] (setting [5]) was determined as 20%; in assay [4] (setting [6]), 28.9%.

Regarding `C=CCCCCCCCCCCC/C=C/C(O)COC(C)=O` (stereo not given), the Potency entry in assay [1], in assay [2] and in assay [3] was “inactive” in each case. In addition, the activity change, negative = inhibition in assay [4] is 8.71% (inactive). The max response in assay [4] (setting [5]) was 8.46%; in assay [4] (setting [6]), 19.5%.

Turning to `CC1(C)OC2CC3C4CCC5=CC(=O)CCC5(C)C4(F)C(O)CC3(C)[C@]2(C(=O)CCl)O1` (stereo not given in full), the Potency result in assay [1], in assay [2] and in assay [3] was “inactive” throughout. Besides, the activity change, negative = inhibition in assay [4] was 8% (inactive). Also, the max response came out at 13.8% in assay [4] (setting [5]) and 26.2% in assay [4] (setting [6]).

`CC(=O)Oc1cc2c(c(C)c1OC(C)=O)CC=C1[C@]3(C)CC[C@]4(C)CC[C@@](C)(C(=O)O)CC4[C@]3(C)CC[C@]12C` (stereo not given in full): the Potency result in assay [2] and in assay [3] was “inactive” in each case. Also, in assay [4], the activity change, negative = inhibition is -5.08% (inactive). In addition, the max response is -7.33% in assay [4] (setting [5]) and -12.4% in assay [4] (setting [6]).

On to `O=C(CC(=O)c1ccccc1)c1ccccc1`, for which the Potency entry in assay [1], in assay [2] and in assay [3] was “inactive” throughout. Further, the activity change, negative = inhibition in assay [4] was 2.34% (inactive). Further, the max response in assay [4] (setting [5]) was -0.636%; in assay [4] (setting [6]) it was 4.72%.

On to `CCCCC(=O)O[C@@]1(C(=O)CO)C(C)CC2C3CCC4=CC(=O)C=C[C@@]4(C)[C@]3(F)C(O)C[C@]21C` (stereo not given in full), for which the Potency result in assay [1], in assay [2] and in assay [3] was “inactive” in each case. Besides, the activity change, negative = inhibition in assay [4] is -6.08% (inactive). For the same compound, the max response in assay [4] (setting [5]) was found to be 9.88%; in assay [4] (setting [6]), 7.08%.

Regarding `CC(=O)OCC(=O)[C@@]1(O)CCC2C3CC(C)C4=CC(=O)C=CC4(C)C3C(O)CC21C` (stereo not given in full), the Potency entry in assay [1], in assay [2] and in assay [3] was “inactive” each time. For the same compound, the activity change, negative = inhibition in assay [4] is 2.16% (inactive). Besides, the values for the max response in assay [4] (setting [5]) and in assay [4] (setting [6]) were -9.81% and -3.93%, respectively.

As for `CC(C)c1c(O)ccc2c1CCC1[C@@](C)(C=O)CCC[C@@]21C` (stereo not given in full), the Potency entry in assay [1], in assay [2] and in assay [3] was “inactive” each time. In addition, the activity change, negative = inhibition in assay [4] is -2.8% (inactive). In addition, the max response in assay [4] (setting [5]) is 1.05%; in assay [4] (setting [6]), -0.0657%.

Turning to `CC1OC(OCC2OC(Oc3c(-c4ccc(O)c(O)c4)oc4cc(O)cc(O)c4c3=O)C(O)C(O)C2O)[C@@H](O)C(O)C1O` (stereo not given in full), the Potency result in assay [2] and in assay [3] was “inactive” throughout. Moreover, the activity change, negative = inhibition in assay [4] is 4.3% (inactive). Moreover, the max response in assay [4] (setting [5]) turned out to be 4.35%; in assay [4] (setting [6]), 10.1%.

For the compound `C#CCCCCCCCCCCCc1ccco1`, the Potency result in assay [1], in assay [2] and in assay [3] was “inactive” in each case. The activity change, negative = inhibition in assay [4] is 2.25% (inactive). The max response was determined as 8.94% in assay [4] (setting [5]) and 11.4% in assay [4] (setting [6]).

For `C#CCCCCCCCCCCCC(O)CC(O)CO` (stereo not given), the Potency result in assay [2] and in assay [3] was “inactive” in each case. For the same compound, in assay [4], the activity change, negative = inhibition was 15.6% (inactive). Also, the max response in assay [4] (setting [5]) was determined as 3.34%; in assay [4] (setting [6]) it was 18.3%.

On to `CC(=O)O[C@@]1(C(C)=O)CCC2C3C=C(C)C4=CC(=O)CCC4(C)C3CCC21C` (stereo not given in full), for which the Potency entry in assay [2] and in assay [3] was “inactive” in each case. In addition, in assay [4], the activity change, negative = inhibition was 3.94% (inactive). Also, the max response in assay [4] (setting [5]) worked out at 7.28%; in assay [4] (setting [6]), 12.7%.

For `CC(C)C1=CC2=CCC3[C@@](C)(CCC[C@@]3(C)C(=O)O)C2CC1` (stereo not given in full), the Potency result in assay [1], in assay [2] and in assay [3] was “inactive” throughout. For the same compound, the activity change, negative = inhibition in assay [4] was 4.85% (inactive). Also, the max response is 5.3% in assay [4] (setting [5]) and 10.4% in assay [4] (setting [6]).

With `C#C[C@@]1(O)CCC2C3CCc4cc(O)ccc4C3CC[C@@]21C` (stereo not given in full), the Potency result in assay [2] and in assay [3] was “inactive” each time. In assay [4], the activity change, negative = inhibition was 6.48% (inactive). Further, the max response in assay [4] (setting [5]) worked out at 1.86%; in assay [4] (setting [6]), 11.2%.
